The values that follow come from PubChem BioAssay (NCATS).

Several values for one entry are separate records, joined by “and”; a condition that tells them apart may be missing. Equal entries are not always repeated. Results filed as inconclusive are left out. Unmarked numbers belong to inactive results. Activity calls are given as the source filed them. Calls follow the shape of the dose curve; as a rule, active = well fitted curve in the direction sought with a large enough effect; inconclusive = small, poorly fitted or top-dose-only effect, or another doubt; inactive = no such curve, though single readings can be large; an effect the other way counts as inactive or inconclusive.

Assay [1] has as its target Rap guanine nucleotide exchange factor 3 (Homo sapiens) (UniProt O95398). The assay can be described thus: Confirmatory qHTS for agonist of cAMP-regulated guanine nucleotide exchange factor 3 (EPAC1) (AID 1645881).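 Also: EPAC1 catalysed release of BODIPY-GDP from Rap1B seen as fluorescence loss; 100% = effect of cAMP agonist control; nearly all actives have a fitted effect of over 75% in size.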
Assay [2] has as its target Rap guanine nucleotide exchange factor 4 (Homo sapiens) (UniProt Q8WZA2). Nature of the assay: Confirmatory qHTS for agonist of cAMP-regulated guanine nucleotide exchange factor 4 (EPAC2) (AID 1645884).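 Also: nucleotide exchange releases bodipy-GDP from Rap1 and this lowers its fluorescence; % is scaled to controls: 0 for no effect and ±100 for the full control effect; nearly all actives have a fitted effect of over 65% in size.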
For assay [3] the target is unchanged. Nature of the assay: Confirmatory qHTS for antagonist of cAMP-regulated guanine nucleotide exchange factor 4 (EPAC2) (AID 1645885). Also: nearly all actives have a fitted effect of over 25% in size. As to activity change, negative = inhibition: % is scaled to controls: 0 for no effect and ±100 for the full control effect.
Assay [4] addresses Rap guanine nucleotide exchange factor 3 (Homo sapiens) (UniProt O95398). The assay can be described thus: Counterscreen qHTS for antagonist of cAMP-regulated guanine nucleotide exchange factor 3 (EPAC1) (AID 1645888).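 Also: fluorescence loss as bound BODIPY-GDP is released from Rap1B; % of control where 0% means no effect.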 The gist of the method: (§1)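 Rap1B–BODIPY-GDP (250 nM) with 50 uM GDP; compounds pin-transferred to 9.74 nM–152 uM final (activator) or from 7.32 nM upwards (inhibitor). Fluorescence Ex/Em 480/540 nm read at 5 and 30 min, then after adding cAMP or buffer, at room temperature.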

Assay [5] has the same target. The assay can be described thus: Counterscreen qHTS for agonist of cAMP-regulated guanine nucleotide exchange factor 3 (EPAC1) (AID 1645889). Also: nearly all actives have a fitted effect of over 40% in size. Also: potency is read from the fitted curve at half-maximal effect. As to activation: % of control where 0% means no effect. The gist of the method: as §1

Chain of Rap guanine nucleotide exchange factor 3 (Homo sapiens) (O95398 whole entry, looked up): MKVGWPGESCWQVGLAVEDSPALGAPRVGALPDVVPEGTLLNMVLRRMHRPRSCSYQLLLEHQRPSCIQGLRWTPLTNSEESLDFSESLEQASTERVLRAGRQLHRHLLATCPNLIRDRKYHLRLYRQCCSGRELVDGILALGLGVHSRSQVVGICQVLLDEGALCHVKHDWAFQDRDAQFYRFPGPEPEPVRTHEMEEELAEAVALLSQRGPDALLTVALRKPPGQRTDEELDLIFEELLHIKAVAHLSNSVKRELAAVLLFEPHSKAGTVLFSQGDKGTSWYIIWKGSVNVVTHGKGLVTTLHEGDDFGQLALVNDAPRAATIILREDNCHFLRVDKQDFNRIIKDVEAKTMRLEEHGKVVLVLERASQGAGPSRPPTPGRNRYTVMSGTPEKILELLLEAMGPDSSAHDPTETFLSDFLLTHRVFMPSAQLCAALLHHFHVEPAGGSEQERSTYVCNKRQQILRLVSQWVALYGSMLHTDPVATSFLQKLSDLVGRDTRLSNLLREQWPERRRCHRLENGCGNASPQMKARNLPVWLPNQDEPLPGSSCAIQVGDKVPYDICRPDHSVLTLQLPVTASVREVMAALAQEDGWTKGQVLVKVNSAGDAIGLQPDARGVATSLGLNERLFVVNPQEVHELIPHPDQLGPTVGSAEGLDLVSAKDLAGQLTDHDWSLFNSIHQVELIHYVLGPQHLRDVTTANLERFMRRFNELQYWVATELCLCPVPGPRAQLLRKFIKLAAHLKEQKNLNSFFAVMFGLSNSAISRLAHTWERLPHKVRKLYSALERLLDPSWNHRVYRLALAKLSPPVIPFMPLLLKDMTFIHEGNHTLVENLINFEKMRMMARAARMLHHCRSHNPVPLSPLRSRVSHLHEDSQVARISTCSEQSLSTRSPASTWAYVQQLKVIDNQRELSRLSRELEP
Chain of Rap guanine nucleotide exchange factor 4 (Homo sapiens) (Q8WZA2 whole entry, looked up): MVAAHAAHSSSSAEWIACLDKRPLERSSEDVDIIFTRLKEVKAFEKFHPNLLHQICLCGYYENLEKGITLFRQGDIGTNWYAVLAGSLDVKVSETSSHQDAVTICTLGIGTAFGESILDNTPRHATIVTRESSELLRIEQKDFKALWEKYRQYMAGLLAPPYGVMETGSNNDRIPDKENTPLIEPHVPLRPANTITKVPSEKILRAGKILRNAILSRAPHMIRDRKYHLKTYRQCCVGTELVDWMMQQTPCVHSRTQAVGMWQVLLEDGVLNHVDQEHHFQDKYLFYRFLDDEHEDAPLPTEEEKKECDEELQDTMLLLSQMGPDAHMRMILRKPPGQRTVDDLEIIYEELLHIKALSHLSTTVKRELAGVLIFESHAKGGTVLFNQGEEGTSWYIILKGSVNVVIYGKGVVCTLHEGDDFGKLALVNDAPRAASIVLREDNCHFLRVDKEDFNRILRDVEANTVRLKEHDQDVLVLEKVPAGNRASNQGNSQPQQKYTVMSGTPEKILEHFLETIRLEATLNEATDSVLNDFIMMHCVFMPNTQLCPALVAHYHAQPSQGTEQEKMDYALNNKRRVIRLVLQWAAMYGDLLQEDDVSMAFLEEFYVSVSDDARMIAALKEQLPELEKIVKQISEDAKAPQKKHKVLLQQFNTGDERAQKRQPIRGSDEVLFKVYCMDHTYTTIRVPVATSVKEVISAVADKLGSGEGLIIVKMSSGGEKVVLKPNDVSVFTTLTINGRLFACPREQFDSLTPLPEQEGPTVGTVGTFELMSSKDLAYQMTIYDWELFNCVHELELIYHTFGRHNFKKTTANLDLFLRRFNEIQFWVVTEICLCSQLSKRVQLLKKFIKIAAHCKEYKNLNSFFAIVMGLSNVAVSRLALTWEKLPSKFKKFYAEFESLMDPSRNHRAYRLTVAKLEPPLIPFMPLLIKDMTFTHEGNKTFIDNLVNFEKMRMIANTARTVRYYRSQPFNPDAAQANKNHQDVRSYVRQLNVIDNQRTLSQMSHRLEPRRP

In the case of `O=C(O)COc1ccc(/C=N/NC(=O)c2ccc(-c3csc(Nc4ccc(Cl)cc4)n3)cc2)cc1`, the Potency entry in assay [1], in assay [2], in assay [3], in assay [4] and in assay [5] was “inactive” throughout.

As for `Cn1c(N)c(C(=O)CSc2nnc(-c3c[nH]c4ccccc34)n2C2CC2)c(=O)[nH]c1=O`, the Potency result in assay [1] and in assay [3] was “inactive” throughout. Also, the activation in assay [2] was 1.91% [at 17.1 µM, percent relative to cAMP agonist control]; in assay [5], 17.7% [at 30.8 µM]. In addition, the activity change, negative = inhibition in assay [4] was 2.97% [at 30.8 µM].

Turning to `CC1(Cc2ccccc2Cl)C(=O)Nc2c(Cl)cccc21` (stereo not given), the Potency entry in assay [1] and in assay [3] was “inactive” throughout. Further, the activation was 10% [at 17.1 µM, percent relative to cAMP agonist control] in assay [2] and 5.68% [at 30.8 µM] in assay [5]. Moreover, the activity change, negative = inhibition in assay [4] is -23.5% [at 30.8 µM].

For `CC1=NCCN1S(=O)(=O)c1c(C(C)C)cc(C(C)C)cc1C(C)C`, the Potency result in assay [1], in assay [2], in assay [3], in assay [4] and in assay [5] was “inactive” each time.

Consider `CC1CCCCN1S(=O)(=O)c1ccc(C(=O)Nc2nnc(-c3ccccc3Cl)o2)cc1` (stereo not given), for which the Potency entry in assay [1] and in assay [3] was “inactive” in each case. Also, the activation in assay [2] is 0% [at 17.1 µM, percent relative to cAMP agonist control]; in assay [5], 16.2% [at 30.8 µM]. Further, the activity change, negative = inhibition in assay [4] was -13.1% [at 30.8 µM].

Consider `Cc1nc2c(C(=O)NCc3ccc(F)cc3)c[nH]n2c(=O)c1Cl`, for which the Potency entry in assay [1], in assay [2], in assay [3], in assay [4] and in assay [5] was “inactive” each time.

Regarding `O=C(N[C@H](Cc1ccc(Cl)cc1)C(=O)O)OCC1c2ccccc2-c2ccccc21`, the Potency entry in assay [1] and in assay [3] was “inactive” each time. Moreover, the activation in assay [2] was -11.8% [at 17.1 µM, percent relative to cAMP agonist control]; in assay [5], 8.84% [at 30.8 µM]. Besides, the activity change, negative = inhibition in assay [4] is -5.81% [at 30.8 µM].

`OC(c1cc(F)cc(Cl)c1)c1ncc(-c2cccc(C(F)(F)F)c2)[nH]1` (stereo not given): the Potency entry in assay [1] and in assay [3] was “inactive” each time. The activation is -1.66% [at 17.1 µM, percent relative to cAMP agonist control] in assay [2] and 19.7% [at 30.8 µM] in assay [5]. Also, in assay [4], the activity change, negative = inhibition is -12% [at 30.8 µM].

For `CC(C)(C)N1CC(c2nc3ccccc3n2CCOc2ccccc2)CC1=O` (stereo not given), the Potency result in assay [1], in assay [2], in assay [3], in assay [4] and in assay [5] was “inactive” throughout.

`O=C1C=CC(c2ccccc2)(c2ccccc2)CC1`: the Potency result in assay [1] and in assay [3] was “inactive” throughout. Further, the activation in assay [2] is 8.73% [at 17.1 µM, percent relative to cAMP agonist control]; in assay [5] it was 29.7% [at 30.8 µM]. Further, in assay [4], the activity change, negative = inhibition was -3.3% [at 30.8 µM].

Regarding `CCOc1cc(/C=C/c2cc(C(=O)O)c3ccccc3n2)ccc1OC`, the Potency entry in assay [1] and in assay [3] was “inactive” throughout. Also, the activation in assay [2] was -3.6% [at 17.1 µM, percent relative to cAMP agonist control]; in assay [5], 6.45% [at 30.8 µM]. Further, in assay [4], the activity change, negative = inhibition is 8.54% [at 30.8 µM].

In the case of `CCOC(=O)C(C)Sc1nc(-c2ccco2)cc(C(F)(F)F)c1C#N` (stereo not given), the Potency result in assay [1] and in assay [3] was “inactive” each time. The activation in assay [2] was 0.901% [at 17.1 µM, percent relative to cAMP agonist control]; in assay [5], 0.691% [at 30.8 µM]. Further, the activity change, negative = inhibition in assay [4] is -10.8% [at 30.8 µM].

`COc1cc2c(c(OC)c1OC)-c1c(cc(OC)c(OC)c1OC)C[C@H](C)[C@H](C)C2`: the Potency result in assay [1] and in assay [3] was “inactive” throughout. The activation is 7.13% [at 17.1 µM, percent relative to cAMP agonist control] in assay [2] and 23.6% [at 30.8 µM] in assay [5]. Also, the activity change, negative = inhibition in assay [4] is -11.3% [at 30.8 µM].

For `NS(=O)(=O)c1ccc(N/N=C/c2ccccc2C(=O)O)c([N+](=O)[O-])c1`, the Potency entry in assay [1], in assay [2], in assay [3], in assay [4] and in assay [5] was “inactive” throughout.

`COc1ccccc1/C=C1\SC(=S)N(CCC(=O)Nc2ccc(C(=O)O)c(O)c2)C1=O`: the Potency entry in assay [1] and in assay [3] was “inactive” throughout. For the same compound, the activation is 4.12% [at 17.1 µM, percent relative to cAMP agonist control] in assay [2] and 10.4% [at 30.8 µM] in assay [5]. Further, in assay [4], the activity change, negative = inhibition was -13.3% [at 30.8 µM].

Take `O=C(Nc1cc(C(F)(F)F)ccc1Cl)c1nc2ccccc2nc1N1CCCCC1`: the Potency entry in assay [1], in assay [2], in assay [4] and in assay [5] was “inactive” each time. In addition, in assay [3], the outcome is “inactive [at 12.7 µM]”.

As to `COc1ccccc1Cc1c(-c2ccco2)nc2cc(C)c(Br)c(C)n12`, the Potency entry in assay [1] and in assay [3] was “inactive” each time. In addition, the activation is 3.49% [at 17.1 µM, percent relative to cAMP agonist control] in assay [2] and 13.6% [at 30.8 µM] in assay [5]. In assay [4], the activity change, negative = inhibition was -0.951% [at 30.8 µM].

Turning to `CCOc1cccc(CNc2ccc(O)cc2)c1OCc1ccccc1Cl`, the Potency result in assay [1], in assay [2], in assay [3] and in assay [4] was “inactive” each time. The Potency in assay [5] is 44.7 nM (active) and 79.4 µM (active).

As to `CCOC(=O)C1=C(C)N=c2s/c(=C/c3cccc([N+](=O)[O-])c3O)c(=O)n2C1c1ccccc1` (stereo not given), the Potency entry in assay [1], in assay [2], in assay [3], in assay [4] and in assay [5] was “inactive” throughout.
